Out of some 75,000 compounds screened, about 15 (0.02%) were called active. Another 3% or so got no clear call; they are omitted. The call rests on the fitted dose curve; in most records, active means well fitted inhibition curve with a large enough effect in the main read-out, with a control signal flat (not every such curve was filed as active); inconclusive means small, poorly fitted or top-dose-only effect, or a change in a side signal; inactive means flat fitted curve, though single readings scatter. For the sample, actives were picked, then their nearest neighbours and some compounds at random.
What follows are molecules tested against Caspase-7 (Homo sapiens) (UniProt P55210) (assay: qHTS Assay for Allosteric/Competitive Inhibitors of Caspase-7). Details: recombinant caspase-7, Ac-DEVD-AFC fluorescence rate; series mostly up to 57.5 µM.
Chain of Caspase-7 (Homo sapiens) (P55210 24-198 limits assumed): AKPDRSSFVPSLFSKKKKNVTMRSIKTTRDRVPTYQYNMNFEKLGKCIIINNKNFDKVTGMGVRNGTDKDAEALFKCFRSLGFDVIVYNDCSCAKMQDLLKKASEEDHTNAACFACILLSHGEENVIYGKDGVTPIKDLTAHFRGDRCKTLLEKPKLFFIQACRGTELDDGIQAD
Chain of Caspase-7 (Homo sapiens) (P55210 207-303 limits assumed): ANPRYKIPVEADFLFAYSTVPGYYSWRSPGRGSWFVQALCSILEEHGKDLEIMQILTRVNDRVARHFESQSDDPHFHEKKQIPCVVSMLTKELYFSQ
Source text: NIH Molecular Libraries Screening Centers Network [MLSCN]
NIH Chemical Genomics Center [NCGC]
PI Name: Dr. James Wells,
Dr. Enrique Perez-Paya, Dr.Janice Williams, Dr. Dennis Wolan, a person
The caspases (Cysteine Aspartyl Protease) comprise a related family of 14 dimeric proteases that are critical mediators of apoptosis (programmed cell death) and inflammation. The caspases represent an important class of drug targets for stroke, ischemia, cancer and inflammatory diseases. […] One goal of this project was to identify compounds that act as allosteric inhibitors via stabilizing the procaspase form of the enzyme. Previous work in Well's laboratory has shown that such allosteric inhibitors can be identified and these act by binding at the dimer interface of enzyme (Hardy, Lam et al., 2004).
The biochemical assay was configured using purified caspase 7 at a high enzyme concentration to promote formation of the homodimers and thus facilitate the identification of allosteric inhibitors. The overall goal was to identify reversible inhibitors with better drug-like properties than the currently available set of aspartyl-containing peptidomimetics that covalently bind the active site. Caspase 7 was assayed using the profluorescent substrate Ac-DEVD-AFC. After initiation of the assay with substrate the plates were rapidly read using an automated robotic system (Kalypsys, Inc.) to maintain consistent timing. A kinetic mode of detection was used where the initial rate was collected (estimated final product formation was ~10%). Compounds were screened as a concentration-titration series that ranged from 57 uM to 0.7 nM. Below is the protocol used for caspase 7.
NCGC Assay Protocol Summary:
Caspase 7 was prepared in buffer (50 mM HEPES pH 7.5, 50 mM KCl, 200 mM NaCl, 10 mM DTT, 0.1% CHAPS) at a concentration of 66.6 nM and 3 uL was dispensed to all wells using black solid Kalypsys 1536-well plates. 20 nL of DMSO containing compounds was added using a pin-tool (Kalypsys Inc.) to columns 5-48. Then 20 nL of DMSO solution from a control plate was added to columns 1-4. Controls were: Column 1, 16 point titration with each concentration in duplicate (1:1 dilutions in DMSO; final starting concentration was 57 uM) of the caspase 7 inhibitor Ac-DEVD-CHO (Alexis Biochemicals); Column 2, a 16 point titration with each concentration in duplicate of the free AFC fluorophore prepared in DMSO (Alexis Biochemicals), final starting was 40 uM; Column 3 neutral (DMSO only) control; Column 4: DMSO alone, to serve as a negative control (no substrate was added). Then 1 uL of 20 uM the substrate Ac-DEVD-AFC (Alexis Biochemicals) prepared in the same buffer was dispensed to all wells except columns 2 and 4 and the plates were immediately transferred (< 1 min) to the Viewlux. The plates were then exposed using 405 nm excitation/520 nm emission filters for 4 sec and read at 20 sec intervals for 3 min. Final enzyme concentration was 50 nM and the final substrate concentration was 5 uM.
Concentration-response curves were fitted to the data calculated from slope of the linear regression of fluorescent intensity versus time (the rate). The concentration-effect curves were then classified based on curve quality (r2), response magnitude and degree of measured activity. […] Inconclusive compounds had appreciable concentration-dependent effects on both the measured rate and the interpolated basal fluorescence intensity at the start of the reaction but where the basal fluorescent intensity was marginal (e.g. < 10-fold). Inconclusive compounds also encompass highly fluorescent compounds (>100-fold increases in fluorescent intensities values relative to controls) where artificial concentration-dependent decreases in the rate occurred at high compound concentrations due to fluorescent interferences.
Keywords: Caspase 7, proteases, profluorescent, MLSMR, MLSCN, NIH Roadmap, qHTS, NCGC
Further: % of control where 0% means no effect.

Activity change, negative = inhibition, inactive:
Cc1ccccc1NC(=O)c1cc(S(=O)(=O)N2CCOCC2)cs1
Cn1c(=S)c2[nH]c(SCCCc3ccccc3)nc2n(C)c1=O 0.0837% [at 11.5 µM]
CCC1=C(OC(=O)N(CC)CC)N2C(=O)OC(=NCC3CC3)[C@]2(C)[C@H]2C1=CC[C@H]1C(=O)N(CC(=O)OC)C(=O)[C@H]12
BrC1C(Br)C(Br)C(Br)C(Br)C1Br (stereo not drawn)
CC(C)NS(=O)(=O)c1ccc(OCC(=O)Nc2ccc3c(c2)OCCO3)cc1
CC1CCCCN1CCCNC(=O)c1ccc(-n2c(=O)c(=O)[nH]c3ccccc32)cc1 (stereo not drawn)
CCCn1c(SCC(=O)Nc2cccc(C(=O)OCC)c2)nnc1-c1ccoc1C
Cc1cc(C)cc(N(CC(=O)Nc2c(C)n(C)n(-c3ccccc3)c2=O)S(C)(=O)=O)c1
Cc1cc(C(=O)COC(=O)c2cccs2)c(C)n1-c1c(C)n(C)n(-c2ccccc2)c1=O
CC(=O)OC1CCC2(O)CC1(C)CCC1C2CC1(C)C (stereo not drawn)
Cc1ccc(S(=O)(=O)C2(S(=O)(=O)c3ccc(C)cc3)CCCC2)cc1
Cc1ccc(S(=O)(=O)NC(C)C(=O)Nc2ccccc2C(=O)N2CCCC2)cc1 (stereo not drawn)
CC1O[C@@H](Oc2c(-c3ccc(O)c(O)c3)oc3cc(O)cc(O)c3c2=O)C(O)C(O)C1O (stereo partly drawn)
CCN(CC)C(=O)CSc1nnc(-c2ccc(S(=O)(=O)NCc3ccccc3Cl)cc2)o1
CC1CSc2nnc(CCc3ccccc3)n21 (stereo not drawn)
CS(=O)(=O)c1ccc2nc(NC(=O)C3CCCCC3)sc2c1
COc1ccc(NS(=O)(=O)c2ccc(NC(=O)C(C)(C(F)(F)F)C(F)(F)F)cc2)nn1
C=CCn1c(COc2ccccc2F)nnc1SCC(=O)N1CC(=O)Nc2ccccc21
Fc1ccc(-c2nnc3sc(-c4ccc5c(c4)OCO5)nn23)cc1
COc1cc(OC)c(C(=O)Nc2ccc(N(C)C)cc2)cc1OC
O=C1NS(=O)(=O)c2ccccc21
NC(=O)C1CCN(C(=O)c2ccc(C(F)(F)F)cc2)CC1
O=C(Cc1cccs1)N1CCCC(c2nc(-c3ccc(S(=O)(=O)N4CCCC4)cc3)no2)C1 (stereo not drawn)
COc1ccc(Cn2c(=O)sc3ccccc32)cc1OC
CCCN1C(=O)C(NS(=O)(=O)c2ccc(N)cc2)(C(F)(F)F)C(C(=O)OC)=C1C (stereo not drawn)
O=c1c(O)c(-c2ccc(O)cc2)oc2ccccc12
CCOC(=O)N1CCN(C(=O)CSc2nnc(-c3c[nH]c4ccccc34)n2CCOC)CC1
CN(C)CCc1c[nH]c2ccc(Cn3cncn3)cc12
COC(=O)CC1C(C)(C)C(OC(C)=O)C2CC3=C4CC(=O)OC(c5ccoc5)[C@]4(C)CCC3[C@@]1(C)C2=O (stereo partly drawn)
CC(C)(CSc1nncn1/N=C/c1ccco1)NS(=O)(=O)c1ccc(Cl)cc1
Cn1c2c(c(=O)n(C)c1=O)C(c1ccc(O)cc1)Nc1ccccc1O2 (stereo not drawn)
CCOC(=O)Cc1csc(NC(=O)CN(C)S(=O)(=O)c2ccc3c(c2)CCC(=O)N3)n1
CCOc1ccc(NS(=O)(=O)c2ccc(OCC(=O)NCCCOC)cc2)cc1
CCOC(=O)c1[nH]cnc1C(=O)NC1CCCCC1
CCOC(=O)c1[nH]c2c(c1C)C(=O)CC(c1ccc(N(C)C)cc1)C2 (stereo not drawn)
COc1ccc(C(=O)CSc2nccc(=O)[nH]2)cc1
Cc1onc(-c2ccccc2Cl)c1C(=O)NCCn1ccc2ccccc21
CC1CCCC(NC(=O)CN2CCN(Cc3ccc(Cl)cc3)C2=O)C1C (stereo not drawn)
CCOC(=O)N1CCC(O)(c2cc(C)c(C)cc2C)CC1
CCC1Oc2ccc(Cl)cc2N(CC(=O)O)C1=O (stereo not drawn)
CC(=O)N1CCC2(CCCN(c3ncccn3)C2)CC1
CCOc1ccc(Cn2c(SCCCCC#N)nc3c2c(=O)n(C)c(=O)n3C)cc1OCC
Cc1ccccc1CN1CCN(CC(=O)NCc2ccccn2)C1=O
CC12CN3CC(C)(CN(C1)C3c1ccc(Cl)cc1Cl)C2=O (stereo not drawn)
CC(C)C(N)C(=O)OCCOCn1cnc2c(=O)[nH]c(N)nc21 (stereo not drawn)
C[N+](C)(C)CCNC(=O)c1c(O)c2c([nH]c1=O)CCCC2
COc1cccc(Cn2c(=O)c(C)nc3cnc(Oc4ccccc4)nc32)c1
COC(=O)c1ccc(N(CC(=O)NC2CCCC2)C(=O)CNC(=O)c2ccco2)cc1
COc1ccc2c3c1OC1CC(O)C=C[C@@]31CCN(C)C2 (stereo partly drawn)
O=NO
Oc1cc(O)c2c(c1)OC(c1ccc(O)c(O)c1)C(O)C2 (stereo not drawn)
O=C1CCCC(O)=C1C=NCCc1ccccc1
CN1CC(=O)N=C1N
O=C(Nc1cccc(-c2nnc(-c3ccccc3)o2)c1)C1CCCO1 (stereo not drawn)
Oc1ccc(O)c2c(O)cccc12
N#CCCN1CCN(S(=O)(=O)c2ccc(S(=O)(=O)N3CCCC3)cc2)CC1
CCC(Oc1ccccc1)C(=O)NCc1cccnc1 (stereo not drawn)
Cc1c(S(=O)(=O)O)oc2c1C(=O)C(=O)c1c-2ccc2c1CCCC2(C)C
Cn1cccc1Cc1nnc(SCC(=O)NCc2ccc3c(c2)OCO3)n1CCc1ccccc1
Nc1ncnc2c1ncn2C1CC(O)C(CO)O1 (stereo not drawn)
COc1ccc(OCc2cccc(C(=O)N3CCCC3)c2)cc1
CCCN1[C@H](C(=O)OC)C[C@@]2(O)[C@@H](O)[C@@H](O)[C@@H](O)C[C@@H]12
CC1(C)OC2CC3C4CCC5=CC(=O)CCC5(C)C4(F)C(O)CC3(C)[C@]2(C(=O)CCl)O1 (stereo partly drawn)
COC(=O)[C@@H]1C[C@@]2(O)[C@H](O)[C@H](O)[C@H](O)C[C@H]2N1CC1CCCCC1
CCNC(=O)CCc1nc(-c2ccc(C(C)(C)C)cc2)no1
CC1(C)C=CC(=O)[C@]2(C)C1CC(=O)[C@]1(C)C2CC[C@@]2(C)C(c3ccoc3)OC(=O)C3OC321 (stereo partly drawn)
C=CCC(NCCCO)c1cccc(OC)c1OC (stereo not drawn)
COc1ccccc1C(=O)C(O)c1ccccc1OC (stereo not drawn)

Source: PubChem BioAssay AID889 (National Center for Advancing Translational Sciences (NCATS), 2007)
